Hits are enriched below; roughly 2.4% of the tested compounds scored in any of these assays.
D2 PAM-1 – positive allosteric modulators of human D2 dopamine receptor | P14416 | HEK293 T-REx D2, calcium flux, EC20 dopamine potentiation | potentiation, % at 10 µM | 340,000 tested, 0.34% active | AID 485347;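 active = potentiation over 3 SD above the plate norm, cut at about 30% in these data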; note: 0% is about no effect
Target sequence (P14416 whole entry, looked up): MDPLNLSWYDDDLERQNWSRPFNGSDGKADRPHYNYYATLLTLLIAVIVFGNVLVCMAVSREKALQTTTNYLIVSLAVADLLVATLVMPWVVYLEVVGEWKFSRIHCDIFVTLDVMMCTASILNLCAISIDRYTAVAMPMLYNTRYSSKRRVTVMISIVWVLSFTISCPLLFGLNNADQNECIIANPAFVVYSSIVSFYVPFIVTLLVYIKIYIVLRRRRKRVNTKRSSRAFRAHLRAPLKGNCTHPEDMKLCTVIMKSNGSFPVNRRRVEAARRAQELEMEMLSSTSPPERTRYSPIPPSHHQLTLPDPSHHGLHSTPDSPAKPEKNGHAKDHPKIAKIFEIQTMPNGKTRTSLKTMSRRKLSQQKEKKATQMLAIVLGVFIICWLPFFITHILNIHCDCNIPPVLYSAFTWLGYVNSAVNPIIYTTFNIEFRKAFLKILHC
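Cells plated with tetracycline inducer and held overnight at 30 C; calcium dye loaded 30–90 min at room temperature; baseline taken, compound added and read 180 s; EC20 dopamine then added and read 180 s.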
D2 PAM-2 – potentiates the human D2 dopamine receptor allosterically; potentiation, % (no concentration beside the values); P14416; DiscoveRx D2 beta-arrestin cells, luminescence, 90 min; 100% = 57 uM dopamine signal; 360,000 tested, 0.23% active; in the data active = potentiation above about 50%; inconclusive = mostly about 30% to 49%
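D2 cells co-treated with compound plus 50 nM dopamine (EC20) for 90 min at 37 deg C to detect potentiation. Beta-arrestin recruitment was read as enzyme-fragment luminescence after 1 h at ambient temperature. Full response was set by 57 uM dopamine.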
D2 antagonist – antagonists of human D2 dopamine receptor; P14416; HEK293 TREx D2 cells, calcium flux, dopamine EC80; inhibition, % at 10 µM; 340,000 tested, 2% active; AID 485344; in the data active = inhibition above about 30%; inactive = below that, where a call was filed; note: 0% is about no effect
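Overnight-induced (tetracycline, 30 C) HEK293 T-REx cells carrying force-coupled D2 receive a no-wash calcium dye, then compound, then EC80 dopamine at 180 s; signals are read kinetically throughout.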
D2 ag-1 – human D2 receptor agonism in beta-arrestin assay; activation, % (no concentration beside the values); AID 624465; DiscoveRx PathHunter D2 beta-arrestin, luminescence, 90 min; 100% = 57 uM dopamine signal; 360,000 tested, 0.084% active; P14416; in the data active = activation above about 40%; inconclusive = between about 15% and that limit
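DiscoveRx PathHunter D2 beta-arrestin cells (2,100/well) attached overnight, then compound-stimulated 90 min at 37 C in HBSS/10 mM HEPES/0.1% Tween-20 buffer; beta-galactosidase complementation read by luminescence after 1 h at ambient temperature. Dopamine 57 uM final (EC100) as control.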
D2 ag-2 – agonists of human D2 dopamine receptor; P14416; AID 485358; HEK293 T-REx D2 cells, calcium flux agonist mode; 340,000 tested, 0.53% active; activation, % at 2 µM;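 active = activation over 3 SD above normal in the single-dose calcium agonist read, cut at about 30% in these data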; note: 0% is about no effect
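HEK293 Trex D2 cells, tetracycline-induced, o/n 30 C 5% CO2; no-wash Ca dye, RT 30–90 min; 10-cycle baseline, 23 nl cpd added, kinetic Ca read 180 s; agonist hits = positive Ca response.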
D3 arrestin ag – confirmation of human D3 dopamine receptor agonists, beta-arrestin; shares compounds with D2 ag-2; DiscoveRx D3 beta-arrestin cells, luminescence, 90 min; Potency, µM (titrated, usually from 76.9 µM), inactives show at the highest dose activation, actives largely listed as activators; 2,300 tested, 4% active;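 note: potency is the fitted concentration of half-maximal effect; 100% = dopamine control response; nearly all actives have a fitted effect of over 70% in size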
D2 ag-3 – activates human D2 dopamine receptor in D3 counterscreen | shares compounds with D2 ag-2 | DiscoveRx PathHunter D2 beta-arrestin, luminescence, 90 min; response scale: percent relative to full dopamine signal | Potency, µM (series often up to 76.9 µM), inactives show at the highest dose activation, most hits filed as activators | 2,300 tested, 5.9% active; note: potency is the fitted concentration of half-maximal effect; % of control where 0% means no effect; nearly all actives have a fitted effect of over 70% in size
The depositor's hits bear a star. Unless noted, calls come from the whole dose curve; as a rule, active = well fitted activation curve with a large enough effect; inconclusive = small, poorly fitted or top-dose-only effect; inactive = flat fitted curve, though single readings scatter.

For C=CC[C@@H]1Cc2c(Br)ccc(Br)c2[C@@H](CC=C)N1 the results were D2 PAM-1 3, D2 PAM-2 12, D2 antagonist -5, D2 ag-1 inconclusive and D2 ag-2 6.
Screening O=C(CSc1nnc(C2CC2)n1Cc1ccccc1)N1CCN(S(=O)(=O)c2ccccc2)CC1 returned D2 PAM-1 -1, D2 PAM-2 6, D2 antagonist -5, D2 ag-1 -3 and D2 ag-2 1.
For Cc1[nH]nc2c1C1(CCOCC1)C(C#N)=C(N)O2 the results were D2 PAM-1 -3, D2 PAM-2 0, D2 antagonist 6, D2 ag-1 -5 and D2 ag-2 1.
Screening CCOC(=O)CNC(=O)c1ccc2c(c1)OCCO2 returned D2 PAM-1 -7, D2 PAM-2 -3, D2 antagonist -3, D2 ag-1 -2 and D2 ag-2 0.
For Cc1ccccc1C(=O)N(Cc1nc(-c2ccc(Cl)cc2)no1)C(C)C the results were D2 PAM-1 -7 and D2 ag-2 1.
`COc1ccc2c(CNCc3cccs3)c(C(=O)O)n(Cc3ccccc3C)c2c1` gave D2 PAM-1 -15 and D2 ag-2 2.
Screening COc1cccc(NC(=O)CN(C)C(=O)Cc2ccc3c(c2)OCCO3)c1 returned D2 PAM-1 -7, D2 PAM-2 5, D2 antagonist -4, D2 ag-1 4, D2 ag-2 0, D3 arrestin ag -1% and D2 ag-3 -3%.
`CCOc1ccc(C(=O)Nc2ccc3nc(SCC(=O)N4CCc5ccccc54)sc3c2)cc1` gave D2 PAM-1 -10 and D2 ag-2 3.
O=C(c1cccc2ccccc12)N1CCC(N2CCN(c3ccccc3)CC2)CC1 was read as D2 PAM-1 -22, D2 PAM-2 16, D2 antagonist 75*, D2 ag-1 7, D2 ag-2 77*, D3 arrestin ag 1.4µM* and D2 ag-3 inconclusive.
O=C1C(=O)N(C2CCN(C(=O)c3ccc(F)cc3)CC2)CCN1Cc1ccc(F)cc1 was read as D2 PAM-1 1 and D2 ag-2 0.
`O=C(CN1CCN(c2ccccc2F)CC1)Nc1ccccc1F` gave D2 PAM-1 -22, D2 PAM-2 -35, D2 antagonist -1, D2 ag-1 1, D2 ag-2 22, D3 arrestin ag -9% and D2 ag-3 0%.
Screening CC(=O)C1=C(C)NC(C)=C(C(C)=O)C1c1cccs1 returned D2 PAM-1 7, D2 PAM-2 6, D2 antagonist -10, D2 ag-1 -4 and D2 ag-2 0.
CCOC(=O)c1c(C)n(C)c2ccc(OCC(O)CNCCc3ccccc3)cc12 (stereo not drawn) was read as D2 PAM-1 -12, D2 PAM-2 -25, D2 antagonist 31*, D2 ag-1 1, D2 ag-2 2, D3 arrestin ag -7% and D2 ag-3 -3%.
`CCOC(=O)C1CCN(CC(O)COc2ccc(C(C)=O)cc2)CC1` (stereo not drawn) gave D2 PAM-1 -15, D2 PAM-2 7, D2 antagonist 31*, D2 ag-1 -7, D2 ag-2 41*, D3 arrestin ag 4% and D2 ag-3 17%.
For O=c1[nH]cnc2sc3c(c12)CN(Cc1ccccc1)CC3 the results were D2 PAM-1 -22, D2 PAM-2 18, D2 antagonist 74*, D2 ag-1 inconclusive, D2 ag-2 78*, D3 arrestin ag -5% and D2 ag-3 -1%.

Screening data (PubChem)
